# Values joined by “and” are separate entries in the source; they are usually repeats but may differ in a detail not shown here. Equal values may be shown once. Inconclusive results are not listed. Entries that show only a call come without a potency. More than one record can exist for a structure, and the calls need not agree. Active and inactive are the calls of the source. Unless noted, calls come from the whole dose curve; as a rule, active = well fitted curve in the direction sought with a large enough effect in the repeat runs; inconclusive = weak or mixed curves; inactive = no such curve, though single readings can be large; an effect the other way counts as inactive or inconclusive.
# How the values were obtained:
# [1] = qHTS assay to identify aromatase inhibitors - cell viability counter screen (AID 743084);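 note: cells stimulated with testosterone during compound exposure; nearly all actives have a fitted effect of over 55% in size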; note: potency is the fitted concentration of half-maximal effect
# [2] = target: Aryl hydrocarbon receptor (Homo sapiens) (UniProt P35869); experiment: qHTS assay to identify small molecule that activate the aryl hydrocarbon receptor (AhR) signaling pathway (AID 743085); note: nearly all actives have a fitted effect of over 15% in size; note: potency is the fitted concentration of half-maximal effect;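 for activation: HG2L7.5c1 human HepG2 liver cells with stably integrated DRE-driven firefly reporter; series mostly up to about 70 µM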
# Aryl hydrocarbon receptor (Homo sapiens), sequence (P35869 whole entry, looked up): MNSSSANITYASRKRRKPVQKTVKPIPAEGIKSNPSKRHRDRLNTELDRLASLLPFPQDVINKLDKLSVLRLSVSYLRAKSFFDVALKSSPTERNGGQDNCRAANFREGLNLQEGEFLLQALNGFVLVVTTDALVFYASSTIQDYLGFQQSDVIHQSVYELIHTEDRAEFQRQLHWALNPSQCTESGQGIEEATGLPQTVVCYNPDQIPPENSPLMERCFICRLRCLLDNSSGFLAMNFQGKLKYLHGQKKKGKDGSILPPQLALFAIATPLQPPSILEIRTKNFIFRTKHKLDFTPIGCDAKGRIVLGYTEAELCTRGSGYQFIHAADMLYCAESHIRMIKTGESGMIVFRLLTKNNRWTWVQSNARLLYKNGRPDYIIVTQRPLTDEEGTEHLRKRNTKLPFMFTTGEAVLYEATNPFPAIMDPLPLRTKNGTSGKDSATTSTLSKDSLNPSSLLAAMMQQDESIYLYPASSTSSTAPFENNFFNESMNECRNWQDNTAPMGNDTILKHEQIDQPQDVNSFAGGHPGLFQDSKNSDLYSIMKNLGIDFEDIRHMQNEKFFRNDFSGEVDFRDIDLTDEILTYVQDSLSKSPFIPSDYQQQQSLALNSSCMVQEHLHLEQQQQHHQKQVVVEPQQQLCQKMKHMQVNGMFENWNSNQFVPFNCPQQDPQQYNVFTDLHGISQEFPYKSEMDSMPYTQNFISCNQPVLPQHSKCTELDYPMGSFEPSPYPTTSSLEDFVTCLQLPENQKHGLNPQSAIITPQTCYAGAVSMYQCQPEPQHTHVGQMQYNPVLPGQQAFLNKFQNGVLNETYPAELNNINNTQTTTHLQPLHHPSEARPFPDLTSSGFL
# In short: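 A multiplexed format paired cell viability (CellTiter-Fluor fluorescence) with AhR-dependent luciferase output (ONE-Glo luminescence) in the same wells of HepG2 DRE-luc cells after 24 h compound exposure at 37C.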
# [3] = qHTS assay to identify small molecule that activate the aryl hydrocarbon receptor (AhR) signaling pathway - cell viability counter screen (AID 743086);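 note: HepG2 liver cells carrying the AhR DRE luciferase reporter; series mostly up to about 70 µM; nearly all actives have a fitted effect of over 45% in size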
# In short: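 Cytotoxicity counter screen: CellTiter-Fluor signal (30 min, 37 C) in 4000 HepG2 cells/well carrying the DRE-luciferase reporter, following 24 h compound exposure at 37 C.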
# [4] = qHTS assay to identify small molecule antagonists of the peroxisome proliferator-activated receptor gamma (PPARg) signaling pathway - cell viability counter screen (AID 743194); settings: Potency: co-treated with 50 nM rosiglitazone unless noted; note: nearly all actives have a fitted effect of over 55% in size
# In short: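 Viability was measured as CellTiter-Glo luminescence in GeneBLAzer PPARg UAS-bla HEK293H cells. These cells had been exposed 17 h at 37 C to compounds together with rosiglitazone at 50 nM final, with the beta-lactamase readout taken in the same wells.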
# [5] = qHTS assay for small molecule agonists of the antioxidant response element (ARE) signaling pathway (AID 743202; active = well fitted activation curve with a large enough effect in the signal ratio in the repeat runs, not every such curve was filed as active; the % refers to the signal ratio; note: potency is the fitted concentration of half-maximal effect)
# In short: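 Beta-lactamase reporter activity, read as fluorescence intensity, reflects ARE/Nrf2 pathway induction in HepG2 cells after 16 h compound exposure at 37 C; substrate loading was 2 h at room temperature.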
# [6] = qHTS assay for small molecule agonists of the antioxidant response element (ARE) signaling pathway - cell viability counter screen (AID 743203; calls by dose curve; note: nearly all actives have a fitted effect of over 55% in size; note: potency is the fitted concentration of half-maximal effect)
# In short: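 ATP content via CellTiter-Glo luminescence served as the viability measure. Cells: ARE-bla HepG2, 2,000 per well. Exposure: 16 hrs, 37C/5% CO2.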
# [7] = qHTS assay for small molecule activators of the heat shock response signaling pathway - cell viability counter screen (AID 743209); note: nearly all actives have a fitted effect of over 50% in size
# In short: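 Compounds dissolved in DMSO were added to overnight-plated HSE-bla HeLa cells and left 5 h at 37 C. Cell viability was quantified by luminescence using CellTiter-Glo.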
# [8] = qHTS assay to identify small molecule agonists of the peroxisome proliferator-activated receptor delta (PPARd) signaling pathway - cell viability counter screen (AID 743211); note: nearly all actives have a fitted effect of over 55% in size
# In short: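 Tox21 library compounds, delivered in DMSO, were incubated 17 h with PPARd-bla HEK293H cells; cytotoxicity was taken from CellTiter-Glo luminescence read 30 min after reagent addition.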
# [9] = qHTS assay to identify small molecule agonists of the farnesoid-X-receptor (FXR) signaling pathway - cell viability counter screen (AID 743218); note: nearly all actives have a fitted effect of over 45% in size
# In short: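 Quantitative HTS counter screen measuring ATP-based viability via CellTiter-Glo luminescence in HEK 293T cells carrying a UAS-driven beta-lactamase reporter, after 16 h compound exposure at 37 C.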
# [10] = qHTS assay to identify small molecule antagonists of the farnesoid-X-receptor (FXR) signaling pathway - cell viability counter screen (AID 743221; active = well fitted cell-killing curve with a large enough effect in the repeat runs, not every such curve was filed as active; note: nearly all actives have a fitted effect of over 50% in size)
# In short: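 Cytotoxicity is taken from ATP luminescence (CellTiter-Glo, 30 min, room temperature) in FXR-bla HEK 293T cells previously incubated 16 h at 37 C with compound and chenodeoxycholic acid at 50 uM final.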
# [11] = qHTS assay to identify small molecule antagonists of the peroxisome proliferator-activated receptor delta (PPARd) signaling pathway - cell viability counter screen (AID 743213); note: nearly all actives have a fitted effect of over 50% in size
# In short: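 PPARd-bla HEK293H cells (3000/well) got compound plus 300 nM L165041 agonist for 17 h at 37 C. Viability in the same wells came from CellTiter-Glo luminescence after 30 min at room temperature.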
# [12] = target: Vitamin D3 receptor (Homo sapiens) (UniProt P11473); experiment: qHTS assay to identify small molecule agonists of the vitamin D receptor (VDR) signaling pathway (AID 743222; calls by dose curve)
# Vitamin D3 receptor (Homo sapiens), sequence (P11473 whole entry, looked up): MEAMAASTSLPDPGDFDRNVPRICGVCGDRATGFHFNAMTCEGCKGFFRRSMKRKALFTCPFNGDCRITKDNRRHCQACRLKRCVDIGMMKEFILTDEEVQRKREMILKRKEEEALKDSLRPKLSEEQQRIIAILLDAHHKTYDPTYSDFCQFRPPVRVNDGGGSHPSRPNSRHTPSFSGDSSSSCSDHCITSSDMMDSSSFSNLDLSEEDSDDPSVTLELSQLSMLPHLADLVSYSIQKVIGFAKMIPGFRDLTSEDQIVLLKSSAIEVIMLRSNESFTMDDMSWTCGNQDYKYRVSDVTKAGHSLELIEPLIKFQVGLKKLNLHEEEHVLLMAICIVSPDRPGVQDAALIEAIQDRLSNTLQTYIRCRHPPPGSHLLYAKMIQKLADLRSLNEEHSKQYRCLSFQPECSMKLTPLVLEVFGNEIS
# In short: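 Tox21 cell reporter format: VDR-bla line, 16 h compound exposure in 5% CO2 at 37C, then fluorescence intensity after 2 h with LiveBLAzer B/G FRET substrate.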
# [13] = target: Vitamin D3 receptor (Homo sapiens) (UniProt P11473); experiment: qHTS assay to identify small molecule antagonists of the vitamin D receptor (VDR) signaling pathway (AID 743223; active = well fitted inhibition curve with a large enough effect in the signal ratio in the repeat runs, not every such curve was filed as active; the % refers to the signal ratio)
# In short: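 Quantitative HTS in VDR-bla reporter cells stimulated with 1alpha,25-dihydroxyvitamin D3, 3 nM final. Compound exposure 16 h, 37C, 5% CO2. Read-out: beta-lactamase FRET substrate fluorescence, 2 h RT.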
# [14] = target: Peroxisome proliferator-activated receptor gamma (Homo sapiens) (UniProt P37231); experiment: qHTS assay to identify small molecule agonists of the peroxisome proliferator-activated receptor gamma (PPARg) signaling pathway (AID 743094; active = well fitted activation curve with a large enough effect in the signal ratio in the repeat runs, not every such curve was filed as active; the % refers to the signal ratio)
# Peroxisome proliferator-activated receptor gamma (Homo sapiens), sequence (P37231 whole entry, looked up): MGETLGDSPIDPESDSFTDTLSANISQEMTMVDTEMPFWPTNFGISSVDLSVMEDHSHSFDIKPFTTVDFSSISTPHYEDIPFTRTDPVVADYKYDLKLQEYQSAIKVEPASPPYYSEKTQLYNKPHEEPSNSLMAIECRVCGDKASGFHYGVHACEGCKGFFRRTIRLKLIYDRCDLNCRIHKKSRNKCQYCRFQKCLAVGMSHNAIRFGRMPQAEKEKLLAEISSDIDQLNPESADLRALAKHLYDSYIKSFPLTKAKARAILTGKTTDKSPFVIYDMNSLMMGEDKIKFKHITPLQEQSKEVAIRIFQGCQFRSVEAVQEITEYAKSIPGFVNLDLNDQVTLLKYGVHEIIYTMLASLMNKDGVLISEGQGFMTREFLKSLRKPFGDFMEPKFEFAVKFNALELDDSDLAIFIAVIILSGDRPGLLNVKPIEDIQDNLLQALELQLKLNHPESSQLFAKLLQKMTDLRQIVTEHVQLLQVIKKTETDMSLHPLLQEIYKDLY
# In short: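 Agonism was assessed in a beta-lactamase reporter system, HEK293H cells with a stably integrated UAS-bla construct under PPARg control; the 17 h treatment at 37C preceded a 1 h room-temperature FRET substrate read.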
# [15] = qHTS assay for small molecule activators of the heat shock response signaling pathway (AID 743210; active = well fitted activation curve with a large enough effect in the signal ratio in the repeat runs, with a control signal flat, not every such curve was filed as active; the % refers to the signal ratio; note: potency is the fitted concentration of half-maximal effect;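 for activation: HeLa cells with beta-lactamase reporter driven by heat shock elements; series mostly up to about 63 µM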)
# In short: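 Fluorescence from a cleaved B/G FRET substrate (2.5 h, room temp) reports HSE-driven beta-lactamase in HeLa cells treated 5 h at 37 C with DMSO-dissolved compounds.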
# [16] = target: Peroxisome proliferator-activated receptor delta (Homo sapiens) (UniProt Q03181); experiment: qHTS assay to identify small molecule agonists of the peroxisome proliferator-activated receptor delta (PPARd) signaling pathway (AID 743212; calls by dose curve; note: potency is the fitted concentration of half-maximal effect)
# Peroxisome proliferator-activated receptor delta (Homo sapiens), sequence (Q03181 whole entry, looked up): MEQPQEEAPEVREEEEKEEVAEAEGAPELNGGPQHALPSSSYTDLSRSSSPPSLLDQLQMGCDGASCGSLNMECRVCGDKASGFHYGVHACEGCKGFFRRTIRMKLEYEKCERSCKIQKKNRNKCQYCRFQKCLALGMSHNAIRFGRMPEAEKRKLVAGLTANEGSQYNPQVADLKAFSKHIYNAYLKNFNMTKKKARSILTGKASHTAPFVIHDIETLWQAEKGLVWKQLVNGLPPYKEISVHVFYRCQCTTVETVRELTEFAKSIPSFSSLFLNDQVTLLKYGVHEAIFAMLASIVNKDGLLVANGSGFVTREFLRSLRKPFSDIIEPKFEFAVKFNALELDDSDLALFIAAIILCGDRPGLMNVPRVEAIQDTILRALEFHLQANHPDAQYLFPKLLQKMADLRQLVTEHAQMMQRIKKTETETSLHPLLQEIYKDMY
# In short: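 Steps: seed PPARd-bla HEK293H cells; incubate 5 h, 37 C, 5% CO2; add compounds in DMSO; incubate, 37 C; add LiveBLAzer B/G FRET substrate; hold 2 h at room temperature; measure fluorescence.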
# [17] = target: Peroxisome proliferator-activated receptor delta (Homo sapiens) (UniProt Q03181); experiment: qHTS assay to identify small molecule antagonists of the peroxisome proliferator-activated receptor delta (PPARd) signaling pathway (AID 743215; active = well fitted inhibition curve with a large enough effect in the signal ratio in the repeat runs, not every such curve was filed as active; the % refers to the signal ratio;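 note: cells stimulated with agonist L165041 at 300 nM final during compound exposure; series mostly up to about 62 µM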)
# In short: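 Here, a reporter line (HEK293H, beta-lactamase under a UAS) measures PPARd signaling. Compounds are tested against agonist L165041 at 300 nM final concentration over 17 h at 37 C, with fluorescence read after substrate.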
# [18] = target: Peroxisome proliferator-activated receptor gamma (Homo sapiens) (UniProt P37231); experiment: qHTS assay to identify small molecule antagonists of the peroxisome proliferator-activated receptor gamma (PPARg) signaling pathway (AID 743191; calls by dose curve; note: series mostly up to about 63 µM; nearly all actives have a fitted effect of over 30% in size)
# In short: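 Beta-lactamase reporter under UAS control in HEK293H PPARg-bla cells; compound treatment 17 h at 37C. Read-out: fluorescence intensity after 1 h room-temperature incubation with LiveBLAzer B/G FRET substrate.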
# [19] = target: Bile acid receptor (Homo sapiens) (UniProt Q96RI1); experiment: qHTS assay to identify small molecule antagonists of the farnesoid-X-receptor (FXR) signaling pathway (AID 743217; active = well fitted inhibition curve with a large enough effect in the signal ratio in the repeat runs, not every such curve was filed as active; the % refers to the signal ratio)
# Bile acid receptor (Homo sapiens), sequence (Q96RI1 whole entry, looked up): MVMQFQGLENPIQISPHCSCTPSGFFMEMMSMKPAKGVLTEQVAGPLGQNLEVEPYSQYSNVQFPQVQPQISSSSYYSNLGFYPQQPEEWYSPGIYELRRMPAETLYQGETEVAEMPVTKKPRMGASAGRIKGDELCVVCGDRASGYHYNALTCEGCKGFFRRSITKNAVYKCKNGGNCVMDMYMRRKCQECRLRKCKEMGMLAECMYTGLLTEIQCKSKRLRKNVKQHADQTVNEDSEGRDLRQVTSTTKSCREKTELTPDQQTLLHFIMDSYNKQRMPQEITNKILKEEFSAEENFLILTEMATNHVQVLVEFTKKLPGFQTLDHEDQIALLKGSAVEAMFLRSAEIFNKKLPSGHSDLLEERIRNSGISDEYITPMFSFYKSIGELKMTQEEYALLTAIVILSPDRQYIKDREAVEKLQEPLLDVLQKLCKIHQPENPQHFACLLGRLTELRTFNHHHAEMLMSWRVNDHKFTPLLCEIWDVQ
# In short: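 Test compounds are pin-transferred onto FXR-bla HEK 293T cells, then chenodeoxycholic acid is added at 50 uM final. After 16 h at 37 °C, LiveBLAzer B/G substrate is applied for 2 h at room temperature and fluorescence read.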
# [20] = target: Bile acid receptor (Homo sapiens) (UniProt Q96RI1); experiment: qHTS assay to identify small molecule agonists of the farnesoid-X-receptor (FXR) signaling pathway (AID 743220; active = well fitted activation curve with a large enough effect in the signal ratio in the repeat runs, not every such curve was filed as active; the % refers to the signal ratio; note: potency is the fitted concentration of half-maximal effect)
# In short: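 FXR-UAS-bla HEK 293T cells carrying a UAS-driven beta-lactamase reporter were plated for 5 h at 37C/5% CO2, then exposed to DMSO-dissolved Tox21 10K compounds for 16 h at 37C. A LiveBLAzer B/G FRET substrate was loaded for 2 h at room temperature before fluorescence reading.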
SMILES,Potency [1],Potency [2],Potency [3],Potency [4],Potency [5],Potency [6],Potency [7],Potency [8],Potency [9],Potency [10],Potency [11],outcome [12],Potency [13],Potency [14],Potency [15],Potency [16],Potency [17],Potency [18],Potency [19],Potency [20]
O=C1O[C@H]([C@H](O)CO)C(O)=C1O,inactive,inactive,inactive,inactive,inactive,inactive,inactive,inactive,inactive,inactive,–,–,–,–,–,–,–,–,–,–
CC/C(C)=N/O,–,–,inactive,inactive,–,inactive,inactive,inactive,inactive,inactive,inactive,inactive,inactive,–,–,–,–,–,–,–
N[C@@H](Cc1cc(I)c(Oc2ccc(O)c(I)c2)c(I)c1)C(=O)O,inactive,–,–,inactive,inactive and 12.7 µM (active),inactive,inactive,inactive,inactive,inactive,–,inactive,inactive,inactive,inactive,inactive,inactive,–,–,–
COC(=O)/C=C\C(=O)OC,–,–,–,inactive,–,inactive,inactive,inactive,inactive,inactive,–,inactive,inactive,–,–,inactive,inactive,–,–,–
CC(=O)c1nccs1,inactive,–,inactive,inactive,–,inactive,inactive,inactive,inactive,inactive,inactive,inactive,inactive,–,inactive,inactive,inactive,inactive,–,–
Nc1cccc(C(F)(F)F)c1,inactive,inactive,–,inactive,–,inactive,inactive,inactive,inactive,inactive,inactive,–,–,inactive,–,inactive,inactive,–,inactive,inactive
CC(=O)OC/C=C(\C)CCC=C(C)C,inactive,inactive,–,inactive,–,inactive,inactive,inactive,inactive,inactive,–,–,–,–,–,inactive,inactive,–,–,–
Nc1nc(N)c2nc(-c3ccccc3)c(N)nc2n1,–,–,inactive,inactive,–,27.6 µM (active) and 17.2 µM (active),–,inactive,inactive,inactive,inactive,–,–,–,37.1 µM (active) and 29.7 µM (active) and 26.6 µM (active),24.5 µM (active) and 23.7 µM (active),–,–,–,49.5 µM (active) and 21.1 µM (active)
COc1c2ccoc2cc2oc(=O)ccc12,inactive,–,–,inactive,inactive,inactive,–,inactive,inactive,inactive,inactive,inactive,inactive,–,inactive,–,–,inactive,–,–
COC(=O)OC,inactive,inactive,–,inactive,–,inactive,inactive,inactive,inactive,inactive,–,inactive,–,–,–,inactive,inactive,–,–,–
CN1Cc2c(N)cccc2C(c2ccccc2)C1 (stereo not given),–,inactive,–,inactive,–,inactive,–,inactive,inactive,inactive,–,–,–,–,inactive,inactive,inactive,–,–,–
O=C(O)Cc1c[nH]c2ccccc12,–,–,–,inactive,inactive,inactive,inactive,inactive,inactive,inactive,–,inactive,inactive,–,inactive,–,–,–,inactive,inactive
CC(=O)CC(=O)N(C)C,inactive,–,–,inactive,inactive,inactive,–,inactive,inactive,inactive,inactive,inactive,inactive,–,inactive,inactive,inactive,–,inactive,inactive
CCn1cc(C(=O)O)c(=O)c2cc3c(cc21)OCO3,inactive,inactive,–,inactive,inactive,inactive,–,inactive,inactive,inactive,inactive,inactive,inactive,–,inactive,inactive,inactive,–,inactive,inactive
COc1ccc2cc3[n+](cc2c1OC)CCc1cc2c(cc1-3)OCO2,inactive and 48.9 µM (active),–,–,inactive,–,inactive,inactive,inactive,inactive,inactive,inactive,–,inactive,inactive,inactive,inactive,inactive,–,inactive,inactive
CC(C)(C)NC[C@H](O)COc1nsnc1N1CCOCC1,inactive,inactive,–,inactive,inactive,inactive,inactive,inactive,inactive,inactive,inactive,inactive,inactive,–,–,–,–,–,–,–
C=CC(=O)NCOCCCC,inactive,inactive,–,inactive,–,inactive,–,inactive,inactive,inactive,inactive,inactive,inactive,inactive,inactive,inactive,inactive,–,–,–
Cc1ccc([N+](=O)[O-])cc1N,inactive,61 µM (active),–,inactive,inactive,inactive,–,inactive,inactive,inactive,inactive,inactive,inactive,inactive,inactive,inactive,inactive,–,inactive,inactive
O=C(Cl)c1ccc(C(=O)Cl)cc1,inactive,inactive,–,inactive,–,inactive,–,inactive,inactive,inactive,inactive,inactive,inactive,–,–,inactive,inactive,–,–,–
CC(=O)OC[C@H]1O[C@@](COC(C)=O)(O[C@H]2O[C@H](COC(C)=O)[C@@H](OC(C)=O)[C@H](OC(C)=O)[C@H]2OC(C)=O)[C@@H](OC(C)=O)[C@@H]1OC(C)=O,inactive,inactive,–,inactive,inactive,inactive,–,inactive,inactive,inactive,–,inactive,inactive,–,–,inactive,inactive,–,–,–
